# Laboratory results: PubChem BioAssay
# Calls of active or inactive are those of the source.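 The calls were made as follows, unless noted: active = inhibition at or above 50% at 10 µM; inactive = inhibition below 50%.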
# Experiments:
# [1] = inhibitors of TNFa-induced NFkB p65 translocation, primary screen, imaging, HUVEC, MLSMR starter and 10KST1 sets (AID 438;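 active = inhibition above 20% together with a positive visual image hit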;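 also: compound added about 3h40 before a 20 min TNFalpha stimulation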;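 as to inhibition: signal is the nuclear over cytoplasmic p65 intensity ratio per well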); details: HUVEC TNFa-induced p65 nuclear translocation; cell count: measured here: nuclei count (cytotoxicity indicator), at 2.08 µM; inhibition: at 2 µM, stronger effect = higher value, 0% TNFa-plus-vehicle, 100% no-TNFa wells
# [2] = reduction of polyQ htt aggregates in cells – imaging, exon1htt(103Q)mCFP cells, high-content imaging, primary screen (AID 483;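 active = visual image review flags a hit and inhibition of aggregation exceeds 20%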;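 also: compound exposure lasted 3 days before fixation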;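 as to nuclei count: percent of the per-plate median nuclei count of sample wells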); details: exon1htt(103Q)mCFP cell line, aggregate imaging, at 2 µM; inhibition of aggregation: stronger effect = higher value; nuclei count: measured here: cell count, toxicity
# [3] = endothelial E-selectin expression blockers – imaging, HUVEC, immunofluorescence, MLSMR starter and 10KST1 sets, primary screen (AID 487;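 active = visually confirmed hit in the image check and inhibition above 20%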;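 as to inhibition: signal is fraction of cell area covered by stained E-selectin grains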;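 as to nuclei count: 100% = median nuclei count of all wells on the same plate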); details: HUVEC TNFalpha-induced E-selectin immunofluorescence imaging, at 2 µM; inhibition: stronger effect = higher value; nuclei count: measured here: cell number, toxicity
# [4] = target: Voltage-gated potassium channel subunit beta-2 (Rattus norvegicus) (UniProt P62483); experiment: inhibitors of rat Kvbeta2 reductase activity – biochemical, NADPH fluorescence, primary screen (AID 622;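 active = fluorescence slope higher than the sample average by over 3 SD, cut at about -0.22 in these data, passing the limit was not always enough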;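 also: slope of raw intensity against log time taken from 70 to 1610 s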); details: recombinant KvBeta, 4-cyanobenzaldehyde reduction, at 10 µM, stronger effect = higher value
# [5] = target: Voltage-gated potassium channel subunit beta-2 (Rattus norvegicus) (UniProt P62483); experiment: enhancers of rat Kvbeta2 NADPH turnover – biochemical, NADPH fluorescence, primary screen (AID 623;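 active = NADPH fluorescence slope more negative than the mean of all samples by about 3 SD, 99.7% confidence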;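 also: fluorescence intensity change per second fitted from 20 to 320 s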); details: Recombinant KvBeta, NADPH fluorescence decrease slope, 10 min; at 10 µM; stronger effect = lower value
# [6] = target: Alpha-2C adrenergic receptor (Homo sapiens) (UniProt P18825); experiment: compounds altering alpha2C-coupled GIRK flux – cell-based, HEK293 alpha2C/GIRK1/2, thallium flux, primary screen (AID 624;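 active = fluorescence slope after compound addition differing from the mean of all screened samples at 99.7% confidence, in either direction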;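 also: slope of fluorescence ratio to pre-addition baseline per second over 15 to 24 s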); details: thallium flux BTC fluorescence, at 10 µM, actives lie on both sides
# [7] = blockers of RIG-like receptor reporter activation – cell-based, Sendai virus stimulus, luciferase, 10K MLSCN set, TLR/RLR signaling modifier project, primary screen (AID 602276); details: HEK293 RL24 IRF3 luciferase reporter, at 10 µM, stronger effect = higher value;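 also: firefly luciferase from ISG56 promoter only with Renilla not read in this screen; 0% = Sendai virus plus DMSO and 100% = medium plus DMSO without virus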
# [8] = TLR3 IRF3 reporter activation blockers – cell-based, poly I:C stimulus, luciferase, 10K MLSCN set, primary screen (AID 602277;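 active = inhibition of the reporter signal at or above 50%; inactive = inhibition below 50%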); details: HEK293-TLR3 RL24 IRF3 luciferase reporter, at 10 µM, stronger effect = higher value
# Chain of Voltage-gated potassium channel subunit beta-2 (Rattus norvegicus) (P62483 whole entry, looked up): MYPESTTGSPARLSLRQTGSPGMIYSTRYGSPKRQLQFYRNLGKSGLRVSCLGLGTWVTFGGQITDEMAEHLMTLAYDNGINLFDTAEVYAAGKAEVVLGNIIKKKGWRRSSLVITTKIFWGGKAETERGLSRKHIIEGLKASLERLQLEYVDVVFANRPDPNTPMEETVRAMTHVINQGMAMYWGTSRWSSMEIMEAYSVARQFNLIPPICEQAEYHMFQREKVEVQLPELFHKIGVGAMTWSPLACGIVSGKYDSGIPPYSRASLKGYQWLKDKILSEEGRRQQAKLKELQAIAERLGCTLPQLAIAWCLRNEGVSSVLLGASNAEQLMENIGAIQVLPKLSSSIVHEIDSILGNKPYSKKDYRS
# Chain of Alpha-2C adrenergic receptor (Homo sapiens) (P18825 whole entry, looked up): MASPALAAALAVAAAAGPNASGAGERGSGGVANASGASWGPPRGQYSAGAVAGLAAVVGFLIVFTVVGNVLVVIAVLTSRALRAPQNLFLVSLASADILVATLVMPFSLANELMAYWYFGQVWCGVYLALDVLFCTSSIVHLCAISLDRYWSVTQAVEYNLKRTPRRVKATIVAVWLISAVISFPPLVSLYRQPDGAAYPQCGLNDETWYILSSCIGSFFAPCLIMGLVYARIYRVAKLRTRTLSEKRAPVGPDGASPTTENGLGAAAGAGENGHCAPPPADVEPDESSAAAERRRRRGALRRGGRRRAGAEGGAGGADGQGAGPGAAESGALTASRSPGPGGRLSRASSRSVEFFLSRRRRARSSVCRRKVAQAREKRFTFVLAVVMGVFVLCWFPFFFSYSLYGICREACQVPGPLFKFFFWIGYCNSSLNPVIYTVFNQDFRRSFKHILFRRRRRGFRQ
SMILES,cell count [1],inhibition [1],inhibition of aggregation [2],nuclei count [2] [%],inhibition [3],nuclei count [3] [%],fluorescence slope [4],NADPH fluorescence slope [5],slope [6],inhibition [7],inhibition [8]
CCCOc1ccccc1NC(=O)c1ccc(N)cc1,428,7% (inactive),6.7% (inactive),106,-137% (inactive),114,-0.396 (inactive),-4.2e-05 (inactive),0.00363 (inactive),11.3% (inactive),18.2% (inactive)
Cn1c(=O)c2c(nc(CN3CCN(c4ccccc4F)CC3)n2CCN2CCOCC2)n(C)c1=O,317,-6.9% (inactive),13.3% (inactive),114,-26.9% (inactive),107,-0.288 (inactive),-2.7e-05 (inactive),0.00647 (inactive),17.6% (inactive),17.1% (inactive)
COc1ccc(OC)c(C2=NOC(C(=O)Nc3cc(C)nn3-c3ccccc3)C2)c1 (centres undefined),605,5.8% (inactive),-4.1% (inactive),84.1,10.7% (inactive),107,-0.605 (inactive),-4.8e-05 (inactive),0.00657 (inactive),7.53% (inactive),19.2% (inactive)
O=C(Nc1ccc2c(c1)OCO2)c1cccc(Cl)c1,407,1.4% (inactive),-14.3% (inactive),107,-22.5% (inactive),114,-0.398 (inactive),-4.1e-06 (inactive),0.0047 (inactive),-28.3% (inactive),-70.9% (inactive)
CN1CCN(c2nc(-c3ccncc3)nc3ccccc23)CC1,324,-13.1% (inactive),-19.7% (inactive),51.3,-133% (inactive),120,-0.41 (inactive),-3.7e-05 (inactive),0.00562 (inactive),11.9% (inactive),15.9% (inactive)
CCOc1ccc2nc(Nc3nc4c(c(=O)[nH]3)CCC4)nc(C)c2c1,612,0.8% (inactive),-12.1% (inactive),112,-9.2% (inactive),110,-0.429 (inactive),-5.3e-05 (inactive),0.00628 (inactive),-19.8% (inactive),-83.1% (inactive)
O=C(NCc1ccco1)c1c2c(nc3ccccc13)CCC2,301,-1.7% (inactive),11.3% (inactive),87.3,-7.8% (inactive),83.7,-0.494 (inactive),-5.2e-05 (inactive),0.00639 (inactive),5.99% (inactive),7.89% (inactive)
O=c1c2nnn(Cc3ccc(Cl)cc3)c2ncn1Cc1ccc(F)cc1,608,-7.9% (inactive),-10.3% (inactive),130,-19.2% (inactive),111,-0.539 (inactive),-6.1e-05 (inactive),0.00552 (inactive),13.6% (inactive),20.6% (inactive)
O=C(CCSc1ccccc1)Nc1ccc(S(=O)(=O)N2CCOCC2)cc1,381,5.2% (inactive),8.5% (inactive),105,-102% (inactive),109,-0.53 (inactive),-5.2e-06 (inactive),0.00555 (inactive),18.1% (inactive),11.6% (inactive)
COc1ccc2ccccc2c1CN1CCCC(CO)C1 (centres undefined),745,3.4% (inactive),4.4% (inactive),110,53% (inactive),97.2,-0.422 (inactive),-8.2e-05 (inactive),0.00503 (inactive),16% (inactive),35.4% (inactive)
CCCCOC(=O)c1cccc(NC(=O)CC)c1,667,-22.3% (inactive),-8.8% (inactive),97.1,16.4% (inactive),110,-0.557 (inactive),4e-05 (inactive),0.00523 (inactive),-34.7% (inactive),-123% (inactive)
Cc1ccc2cc(C(c3nnnn3CC3CCCO3)N3CCc4ccccc4C3)c(=O)[nH]c2c1 (centres undefined),691,-6.9% (inactive),0.5% (inactive),78.6,-102% (inactive),120,-0.523 (inactive),-3.7e-05 (inactive),0.00473 (inactive),14% (inactive),29.9% (inactive)
Cc1ccc2oc(=O)c3cnn(CC(=O)N4CCCCC4C)c3c2c1 (centres undefined),661,3.9% (inactive),-4% (inactive),77.1,3.2% (inactive),88.1,-0.518 (inactive),-1.6e-05 (inactive),0.00597 (inactive),3.36% (inactive),23.4% (inactive)
CCN(C(C)=O)c1nnc(CSc2nc3ccccc3s2)s1,531,-15.2% (inactive),10.2% (inactive),96.4,-11.6% (inactive),119,-0.475 (inactive),2.8e-05 (inactive),0.00523 (inactive),-76.7% (inactive),-233% (inactive)
